Consider 9 molecules from PubChem BioAssay (NCATS).

Where “and” joins values, the source holds several entries; their conditions need not be identical. Equal values may be shown once. Calls of active or inactive are those of the source. Unless noted, calls come from the whole dose curve.

The target in experiment [1] is DNA dC->dU-editing enzyme APOBEC-3G (Homo sapiens) (UniProt Q9HC16). The experiment is described as follows: qHTS for inhibitors of Vif-A3G interactions: Validation (AID 588379; active = well fitted curve in the direction sought with a large enough effect; inconclusive = small, poorly fitted or top-dose-only effect, or another doubt; inactive = no such curve, though single readings can be large; an effect the other way counts as inactive or inconclusive; note: 0% is about no effect). In a few lines: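 HeLa cells stably expressing Vif and A3G-eYFP, 700 cells/well, incubated overnight at 37 deg C, then exposed to compound overnight at 37 deg C. Inhibition of Vif-mediated degradation read as increased yellow fluorescence (Ex 488/Em 500-530) by laser-scanning cytometry.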
A general note: In qHTS, concentration-response curves come from the screen itself.

Experiment [2] concerns the target Bile acid receptor (Homo sapiens) (UniProt Q96RI1). As to the kind of experiment: qHTS assay for small molecule antagonists of farnesoid X receptor signaling (AID 588526). Note: % is set by controls: 0 for no effect and ±100 for the full control effect. In a few lines: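 Antagonist mode: titrated compounds tested against chenodeoxycholic acid stimulation (normalized to 50 uM CDCA and DMSO) in GeneBLAzer HEK293T cells for 16 h. Beta-lactamase read by CCF4 fluorescence; IC50 from Hill fits.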

Experiment [3] shares this target. As to the kind of experiment: qHTS assay for small molecule agonists of farnesoid X receptor signaling (AID 588527).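 Note: series mostly up to about 77 µM; 0% = vehicle basal and 100% = reference agonist.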 As to conditions: HEK293T FXR-UAS-bla, beta-lactamase ratio, 16 h; stronger effect = higher value. An outline of the steps:
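Quantitative HTS used FXR-UAS-bla HEK293T cells with 16 h compound incubation at 37 C. EC50 values came from concentration-response curves normalized to chenodeoxycholic acid.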

For experiment [4], the target named is Peroxisome proliferator-activated receptor delta (Homo sapiens) (UniProt Q03181). The experiment is described as follows: qHTS assay for small molecule agonists of peroxisome proliferator-activated receptor delta signaling (AID 588534).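 Note: 0% = DMSO basal wells and 100% = positive control agonist at 10 µM.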 In a few lines:
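Cells carrying a PPAR-delta beta-lactamase reporter were treated with compounds for 18 h at 37 °C in agonist mode. CCF4 fluorescence was read after 2 h; EC50 and efficacy from Hill fits.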

Experiment [5] can be described thus: qHTS assay for small molecule antagonists of peroxisome proliferator-activated receptor delta signaling (AID 588535; active = well fitted inhibition curve with a large enough effect in the signal ratio, with a control signal flat, not every such curve was filed as active; inconclusive = small, poorly fitted or top-dose-only effect, or effect the other way, or a change in a side signal; inactive = no such curve, though single readings can be large or run the other way; the % refers to the signal ratio; note: potency is the fitted concentration of half-maximal effect;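 for max response: cells co-treated with a PPAR-delta agonist as stimulator during compound exposure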). Conditions: HEK293T PPARd-UAS-bla, beta-lactamase FRET ratio, 18 h; 460 nm channel. An outline of the steps: (§1)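 Antagonist-mode beta-lactamase reporter (GeneBLAzer PPAR-delta-UAS-bla) in HEK293T cells, 2% charcoal/dextran FBS, 4000 cells/well. Compound titrations, 18 h at 37 C; CCF4 ratio read, IC50 and efficacy from Hill fits.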

For experiment [6], the target named is Peroxisome proliferator-activated receptor delta (Homo sapiens) (UniProt Q03181). The experiment is described as above. An outline of the steps: as §1
The target in experiment [7] is Peroxisome proliferator-activated receptor gamma (Homo sapiens) (UniProt P37231). As to the kind of experiment: qHTS assay for small molecule agonists of peroxisome proliferator-activated receptor gamma signaling (AID 588536; active = well fitted curve in the direction sought with a large enough effect in the signal ratio, with a control signal flat, not every such curve was filed as active; inconclusive = small, poorly fitted or top-dose-only effect, or effect the other way, or a change in a side signal; inactive = no such curve, though single readings can be large or run the other way; the % refers to the signal ratio;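 note: 0% = DMSO basal wells and 100% = rosiglitazone at 2 µM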). An outline of the steps:
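HEK293 UAS-bla reporter line, 1% charcoal/dextran FBS; titration, 16 h, 37 C; CCF4 loading 2 h RT; fluorescence 460/530 nm. Normalized to rosiglitazone 2 uM = 100%, DMSO = 0%.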

The nature of experiment [8]: qHTS assay for small molecule agonists of retinoid X receptor alpha signaling (AID 588544).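 For activation: 0% = DMSO basal wells and 100% = reference agonist.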 Conditions: HEK293T RXRa-UAS-bla, beta-lactamase reporter, 18 h; 530 nm emission.
Experiment [9] concerns the target Retinoic acid receptor RXR-alpha (Homo sapiens) (UniProt P19793). Described as above.
Experiment [10] can be described thus: qHTS for Inhibitors of ATXN expression: Validation of Cytotoxic Assay (AID 588349; active = well fitted curve in the direction sought with a large enough effect; inconclusive = small, poorly fitted or top-dose-only effect, or another doubt; inactive = no such curve, though single readings can be large; an effect the other way counts as inactive or inconclusive; note: % is set by controls: 0 for no effect and ±100 for the full control effect). In a few lines:
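HEK293 cells treated with titrated compound for 72 hr at 37 degrees C; viability read as intracellular ATP by CellTiter Glo luminescence.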

A short description of experiment [11]: qHTS for Inhibitors of ATXN expression: Validation (AID 588378; active = well fitted curve in the direction sought with a large enough effect; inconclusive = small, poorly fitted or top-dose-only effect, or another doubt; inactive = no such curve, though single readings can be large; an effect the other way counts as inactive or inconclusive; note: series mostly up to about 57 µM; % is set by controls: 0 for no effect and ±100 for the full control effect; nearly all actives have a fitted effect of over 75% in size). In a few lines: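 Compounds were pinned onto attached HEK293 cells carrying an ATXN2-firefly luciferase construct and incubated 24 hrs at 37 degrees C. Each well then received a fluorescent viability reagent followed by luciferase substrate for end-point luminescence.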
For experiment [12], the target named is Estrogen receptor (Homo sapiens) (UniProt P03372). As to the kind of experiment: qHTS assay for small molecule antagonists of estrogen receptor alpha signaling (AID 588513; active = well fitted curve in the direction sought with a large enough effect in the signal ratio, with a control signal flat, not every such curve was filed as active; inconclusive = small, poorly fitted or top-dose-only effect, or effect the other way, or a change in a side signal; inactive = no such curve, though single readings can be large or run the other way; the % refers to the signal ratio; note: potency is the fitted concentration of half-maximal effect). In a few lines:
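Fluorescence from CCF4 substrate after 2 h at room temperature gave reporter activity; cells had been exposed to compound and 0.5nM 17-beta-estradiol for 18 h at 37 C. Hill-equation fitting yielded IC50 and maximal response.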

For experiment [13] the target is unchanged. The experiment is described as follows: qHTS assay for small molecule agonists of estrogen receptor alpha signaling (AID 588514).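 Note: 0% = vehicle only and 100% = reference agonist; nearly all actives have a fitted effect of over 70% in size.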 An outline of the steps: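 ER-alpha-UAS-bla GripTite HEK293 cells, 5000/well in 2% charcoal/dextran-stripped FBS medium, treated with compound titrations 18 h at 37 C. CCF4 beta-lactamase read by fluorescence after 2 h RT; normalised to 20 nM 17-beta-estradiol (100%) and DMSO (0%), Hill fit for EC50 and efficacy.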

The target in experiment [14] is Glucocorticoid receptor (Homo sapiens) (UniProt P04150). As to the kind of experiment: qHTS assay for small molecule agonists of glucocorticoid receptor signaling (AID 588532; active = well fitted curve in the direction sought with a large enough effect in the signal ratio, with a control signal flat; inconclusive = small, poorly fitted or top-dose-only effect, or a change in a side signal; inactive = no such curve, though single readings can be large or run the other way; the % refers to the signal ratio;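 note: 100% = dexamethasone at 0.1 µM and 0% = DMSO only wells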). As to conditions: HeLa MMTV-bla, beta-lactamase ratio, agonist, 18 h; stronger effect = higher value; percent of dexamethasone control, DMSO zero. An outline of the steps: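 HeLa GRE-bla reporter cells; 18 h compound exposure at 37 C; 2 h CCF4 loading at room temperature; fluorescence at 460 and 530 nm; EC50 by Hill equation.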

Experiment [15] has the same target. As to the kind of experiment: qHTS assay for small molecule antagonists of glucocorticoid receptor signaling (AID 588533; active = well fitted inhibition curve with a large enough effect in the signal ratio, with a control signal flat, not every such curve was filed as active; inconclusive = small, poorly fitted or top-dose-only effect, or effect the other way, or a change in a side signal; the % refers to the signal ratio; note: % is set by controls: 0 for no effect and ±100 for the full control effect). An outline of the steps: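 Antagonist-mode qHTS: compound titrations added to GRE-bla HeLa cells, then dexamethasone 2 nM final; 18 h, 37 C. CCF4 FRET fluorescence normalized to dexamethasone and DMSO; IC50 from Hill fit.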
In experiment [16] the target is Peroxisome proliferator-activated receptor gamma (Homo sapiens) (UniProt P37231). The experiment is described as follows: qHTS assay for small molecule antagonists of peroxisome proliferator-activated receptor gamma signaling (AID 588537; active = well fitted inhibition curve with a large enough effect in the signal ratio, with a control signal flat, not every such curve was filed as active; inconclusive = small, poorly fitted or top-dose-only effect, or effect the other way, or a change in a side signal; the % refers to the signal ratio;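 note: reporter cells co-stimulated with 50 nM rosiglitazone agonist during compound treatment; % of control where 0% means no effect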). In a few lines: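 PPARγ-UAS-bla HEK293 cells (3000/well) in 1% charcoal/dextran-stripped FBS are treated with compound, then stimulated with 50 nM rosiglitazone for 16 h at 37 °C. Read-out is CCF4 β-lactamase fluorescence after 2 h at RT. IC50 comes from Hill fits normalised to rosiglitazone and DMSO.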

Experiment [17] has as its target Vitamin D3 receptor (Homo sapiens) (UniProt P11473). As to the kind of experiment: qHTS assay for small molecule antagonists of vitamin D receptor signaling (AID 588541).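 Note: receptor activated by calcitriol during compound treatment; series mostly up to about 77 µM; % is set by controls: 0 for no effect and ±100 for the full control effect.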 In a few lines: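 VDR-UAS-bla HEK293T cells in 2% charcoal-stripped FBS were stimulated with 1-alpha,25-dihydroxyvitamin D3 (3 nM final) plus compound for 16 h at 37 C. The beta-lactamase CCF4 readout was normalized to 50 nM agonist and DMSO, and Hill fits gave IC50.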

Experiment [18] has the same target. As to the kind of experiment: qHTS assay for small molecule agonists of vitamin D receptor signaling (AID 588543).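 Note: 0% = DMSO basal and 100% = reference agonist control.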 In a few lines:
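Reporter cells (HEK293T, VDR-UAS-bla) were seeded in medium with 2% charcoal-stripped serum and incubated 5 h, then compounds in concentration series were added for 16 h at 37 °C. Stimulation was scaled between DMSO basal and 50 nM 1α,25-dihydroxyvitamin D3.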

Chain of Estrogen receptor (Homo sapiens) (P03372 whole entry, looked up): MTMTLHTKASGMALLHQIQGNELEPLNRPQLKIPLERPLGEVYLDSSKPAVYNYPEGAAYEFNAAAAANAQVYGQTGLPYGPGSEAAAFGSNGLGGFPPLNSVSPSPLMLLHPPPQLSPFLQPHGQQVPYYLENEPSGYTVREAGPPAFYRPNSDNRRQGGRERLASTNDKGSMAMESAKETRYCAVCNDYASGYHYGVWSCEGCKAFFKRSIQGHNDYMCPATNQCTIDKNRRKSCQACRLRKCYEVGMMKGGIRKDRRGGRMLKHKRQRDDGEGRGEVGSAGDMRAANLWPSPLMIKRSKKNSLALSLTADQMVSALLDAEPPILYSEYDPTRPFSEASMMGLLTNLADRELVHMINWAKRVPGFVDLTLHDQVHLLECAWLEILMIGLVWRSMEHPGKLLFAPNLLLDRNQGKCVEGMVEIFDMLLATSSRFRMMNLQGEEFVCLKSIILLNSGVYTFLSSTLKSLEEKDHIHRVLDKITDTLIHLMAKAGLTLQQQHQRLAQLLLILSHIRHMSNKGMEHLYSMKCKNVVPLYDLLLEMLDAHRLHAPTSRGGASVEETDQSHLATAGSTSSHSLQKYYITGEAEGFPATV
Chain of Bile acid receptor (Homo sapiens) (Q96RI1 whole entry, looked up): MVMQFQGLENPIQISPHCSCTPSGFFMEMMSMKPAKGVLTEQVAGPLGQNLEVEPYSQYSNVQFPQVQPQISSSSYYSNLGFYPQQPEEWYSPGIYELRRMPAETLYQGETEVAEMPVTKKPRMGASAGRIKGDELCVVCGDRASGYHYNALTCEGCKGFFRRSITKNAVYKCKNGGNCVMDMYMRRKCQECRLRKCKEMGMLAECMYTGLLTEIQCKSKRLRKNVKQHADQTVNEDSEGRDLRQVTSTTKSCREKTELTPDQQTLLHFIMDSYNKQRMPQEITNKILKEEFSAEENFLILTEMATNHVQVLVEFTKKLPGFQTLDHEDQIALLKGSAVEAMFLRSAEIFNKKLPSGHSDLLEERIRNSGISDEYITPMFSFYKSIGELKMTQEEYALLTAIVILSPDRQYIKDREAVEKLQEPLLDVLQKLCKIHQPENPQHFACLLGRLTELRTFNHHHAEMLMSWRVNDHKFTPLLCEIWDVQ
Chain of Glucocorticoid receptor (Homo sapiens) (P04150 whole entry, looked up): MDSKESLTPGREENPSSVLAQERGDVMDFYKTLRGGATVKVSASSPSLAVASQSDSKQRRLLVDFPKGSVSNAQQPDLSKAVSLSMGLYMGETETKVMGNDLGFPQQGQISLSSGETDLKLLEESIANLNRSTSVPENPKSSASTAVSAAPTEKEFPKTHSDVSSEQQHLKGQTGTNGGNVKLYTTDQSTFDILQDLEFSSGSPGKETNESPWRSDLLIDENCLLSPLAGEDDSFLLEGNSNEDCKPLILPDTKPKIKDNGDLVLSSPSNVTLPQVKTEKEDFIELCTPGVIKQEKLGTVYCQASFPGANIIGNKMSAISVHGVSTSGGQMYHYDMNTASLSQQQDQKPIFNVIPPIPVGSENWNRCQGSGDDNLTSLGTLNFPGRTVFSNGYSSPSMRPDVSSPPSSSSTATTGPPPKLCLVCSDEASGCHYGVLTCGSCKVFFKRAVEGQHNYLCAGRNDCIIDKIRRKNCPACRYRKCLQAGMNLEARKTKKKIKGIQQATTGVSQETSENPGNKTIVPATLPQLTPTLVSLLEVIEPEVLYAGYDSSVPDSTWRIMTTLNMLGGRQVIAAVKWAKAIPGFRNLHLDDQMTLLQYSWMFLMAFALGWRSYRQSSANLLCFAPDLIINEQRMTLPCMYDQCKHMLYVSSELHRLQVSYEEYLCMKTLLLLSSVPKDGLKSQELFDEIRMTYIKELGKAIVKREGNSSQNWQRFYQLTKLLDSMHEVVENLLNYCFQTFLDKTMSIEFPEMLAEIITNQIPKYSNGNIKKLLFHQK
Chain of DNA dC->dU-editing enzyme APOBEC-3G (Homo sapiens) (Q9HC16 whole entry, looked up): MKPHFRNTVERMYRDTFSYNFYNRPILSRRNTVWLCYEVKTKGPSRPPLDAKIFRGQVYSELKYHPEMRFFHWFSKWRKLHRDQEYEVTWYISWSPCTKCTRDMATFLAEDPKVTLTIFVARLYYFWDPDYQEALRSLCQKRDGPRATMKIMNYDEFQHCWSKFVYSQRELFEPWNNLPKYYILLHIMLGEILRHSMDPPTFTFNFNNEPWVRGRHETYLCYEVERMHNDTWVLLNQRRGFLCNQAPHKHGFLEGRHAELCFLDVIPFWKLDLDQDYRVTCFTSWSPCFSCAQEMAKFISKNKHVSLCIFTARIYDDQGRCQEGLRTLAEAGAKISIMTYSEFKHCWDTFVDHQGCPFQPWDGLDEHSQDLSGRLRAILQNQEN
Chain of Peroxisome proliferator-activated receptor delta (Homo sapiens) (Q03181 whole entry, looked up): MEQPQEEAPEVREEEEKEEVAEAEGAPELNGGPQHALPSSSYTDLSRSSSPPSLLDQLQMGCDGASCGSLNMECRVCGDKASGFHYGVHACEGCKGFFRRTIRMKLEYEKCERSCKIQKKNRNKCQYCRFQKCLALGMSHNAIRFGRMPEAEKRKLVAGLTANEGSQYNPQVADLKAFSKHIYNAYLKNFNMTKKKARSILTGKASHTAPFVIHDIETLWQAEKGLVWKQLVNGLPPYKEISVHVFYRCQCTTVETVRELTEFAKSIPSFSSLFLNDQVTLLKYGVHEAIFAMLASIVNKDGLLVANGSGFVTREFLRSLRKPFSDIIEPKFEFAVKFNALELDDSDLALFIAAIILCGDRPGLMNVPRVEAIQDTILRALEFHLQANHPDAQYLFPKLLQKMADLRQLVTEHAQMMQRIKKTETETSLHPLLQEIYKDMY
Chain of Peroxisome proliferator-activated receptor gamma (Homo sapiens) (P37231 whole entry, looked up): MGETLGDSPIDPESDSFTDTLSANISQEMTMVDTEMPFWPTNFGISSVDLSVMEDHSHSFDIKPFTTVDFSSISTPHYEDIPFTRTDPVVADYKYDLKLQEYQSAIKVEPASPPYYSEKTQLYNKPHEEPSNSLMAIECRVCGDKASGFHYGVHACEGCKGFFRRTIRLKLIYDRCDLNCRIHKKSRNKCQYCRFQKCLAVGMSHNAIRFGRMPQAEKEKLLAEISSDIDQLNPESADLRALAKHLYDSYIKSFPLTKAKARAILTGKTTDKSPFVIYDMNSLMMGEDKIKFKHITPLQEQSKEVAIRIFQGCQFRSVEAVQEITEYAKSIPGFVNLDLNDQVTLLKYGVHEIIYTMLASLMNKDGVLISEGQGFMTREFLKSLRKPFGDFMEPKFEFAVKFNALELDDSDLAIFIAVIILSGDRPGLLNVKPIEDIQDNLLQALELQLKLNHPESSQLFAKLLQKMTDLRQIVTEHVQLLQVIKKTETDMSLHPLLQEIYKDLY
Chain of Vitamin D3 receptor (Homo sapiens) (P11473 whole entry, looked up): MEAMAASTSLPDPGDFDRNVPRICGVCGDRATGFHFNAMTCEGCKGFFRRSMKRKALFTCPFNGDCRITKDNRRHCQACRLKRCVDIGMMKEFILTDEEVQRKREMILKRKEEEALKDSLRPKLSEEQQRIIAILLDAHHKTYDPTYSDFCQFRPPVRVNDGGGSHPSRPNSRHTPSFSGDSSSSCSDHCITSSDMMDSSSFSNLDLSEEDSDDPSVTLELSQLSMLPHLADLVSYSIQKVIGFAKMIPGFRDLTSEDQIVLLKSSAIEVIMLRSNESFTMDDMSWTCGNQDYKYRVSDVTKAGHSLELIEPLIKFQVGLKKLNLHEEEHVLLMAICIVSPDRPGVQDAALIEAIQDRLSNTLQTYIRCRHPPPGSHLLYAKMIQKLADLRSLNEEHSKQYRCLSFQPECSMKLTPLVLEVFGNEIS
Chain of Retinoic acid receptor RXR-alpha (Homo sapiens) (P19793 whole entry, looked up): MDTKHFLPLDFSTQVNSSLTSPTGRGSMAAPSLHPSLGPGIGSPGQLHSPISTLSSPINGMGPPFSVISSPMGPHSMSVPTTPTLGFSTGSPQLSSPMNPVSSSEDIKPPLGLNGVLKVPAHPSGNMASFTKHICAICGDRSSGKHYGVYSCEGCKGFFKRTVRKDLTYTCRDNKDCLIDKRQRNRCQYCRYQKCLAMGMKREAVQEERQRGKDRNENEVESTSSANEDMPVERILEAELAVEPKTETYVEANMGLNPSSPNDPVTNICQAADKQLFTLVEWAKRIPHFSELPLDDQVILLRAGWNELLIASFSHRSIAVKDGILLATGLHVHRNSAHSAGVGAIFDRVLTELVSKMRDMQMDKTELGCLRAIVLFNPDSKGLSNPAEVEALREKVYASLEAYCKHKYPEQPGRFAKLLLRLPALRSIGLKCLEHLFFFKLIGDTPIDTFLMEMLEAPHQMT

For the molecule `C[C@@H]1C[C@@H]([C@H](O)CC2CC(=O)NC(=O)C2)C(=O)[C@@H](C)C1`, the outcome in [1], in [4], in experiment [7] and in [9] was inactive. In experiment [2], the Potency result was “inactive”. Further, the activation in experiment [3] is 0.176% (inactive) and -1.82% (inactive) and 1.78% (inactive). Also, the max response in experiment [5] was -115% and -59.6%; in [8] it was -10.1%. For the same molecule, the Potency in experiment [6] was 316 nM (active) and 199 nM (active).

As for `COc1ccc(C(=O)N2CCCC2=O)cc1`, the molecule was classed as inactive in [10] and in experiment [1]. Besides, the Potency result in experiment [11] is “inactive”.

On to `Oc1ccc2[nH]cc(CCCCN3CC=C(c4ccccc4)CC3)c2c1`, for which, in experiment [1], the molecule was classed as inactive.

`C[C@H]1C(=O)O[C@@H]2CCN3CC=C(COC(=O)[C@](C)(O)[C@]1(C)O)[C@H]23`: the Potency entry in [12], in experiment [13], in [2], in experiment [15] and in experiment [16] was “inactive” each time. Besides, the activation in experiment [3] is 2.9% (inactive); in experiment [14] it was 8.93% (inactive). Besides, the call in [4], in [7], in experiment [17], in [18] and in experiment [9] was inactive. In addition, the max response in [8] was -6.89%.

With `COCC(=O)N(c1c(C)cccc1C)C(C)C(=O)OC` (stereo unspecified), the Potency entry in [12], in experiment [2], in experiment [6] and in experiment [16] was “inactive” throughout. For the same molecule, the activation in [3] is 3.52% (inactive). In addition, the molecule was classed as inactive in experiment [4], in [7], in experiment [17], in [18] and in [9]. For the same molecule, the max response is -19% in experiment [5] and 3.24% in [8].

As to `O=C1NCN(c2ccccc2)C12CCN(CCCOc1ccc(F)cc1)CC2`, in experiment [1], the result was inactive.

In the case of `O=c1n(Cl)c(=O)n(Cl)c(=O)n1Cl`, the Potency result in experiment [12], in [15] and in [16] was “inactive” throughout. Also, the activation in experiment [14] was 0.274% (inactive). Besides, the call in [4], in experiment [7], in experiment [17], in [18] and in [9] was inactive. The max response in experiment [8] is -19.7%.

With `CCCCCCCCCCCC[N+](C)(C)CCOc1ccccc1`, in experiment [12], the Potency is 12.6 µM [inconclusive] (active). The result in [4], in experiment [17] and in [18] was inactive.

As for `COP(=O)(OC)OC=C(Cl)Cl`, the Potency entry in experiment [12], in [13] and in experiment [6] was “inactive” in each case. The molecule was called inactive in experiment [4], in experiment [7] and in experiment [9]. In addition, the max response was 3.66% and 4.74% and -42.4% in experiment [5]; -12.2% and -24.6% and -4.24% in [8].
